According to PubChem BioAssay:

Test: probe aLefty2 binding to arrayed compounds – biochemical, biotinylated probe, 635/667 nm fluorescence, primary screen (AID 1094);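 also: score merges spot fluorescence near 667 nm with spot signal-to-noise ratio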
Details: small-molecule microarray, higher = more signal

| SMILES | composite z-score |
| --- | --- |
| CCOC(=O)[C@H](Cc1ccccc1)NC(=O)CCC1CC(OC(=O)NCc2ccc3c(c2)OCO3)CC2(CCCC(COC(=O)NCc3cccc(C(F)(F)F)c3)O2)O1 (stereo partly specified) | -0.0383 |
| CC(=O)OC[C@H]1O[C@@H](ON=C[C@@H](C)[C@H](OCc2ccccc2)C(C)C)[C@H](OC(C)=O)[C@@H](OC(C)=O)[C@@H]1OC(C)=O | -0.114 |
| O=C1[C@H]2[C@H]3[C@H](O)[C@H](O)CC(=NOCc4ccccc4)[C@H]3CC[C@H]2C(=O)N1C[C@@H]1CCCO1 | -0.238 |
| CO[C@@H]1COC(=O)[C@@H]2CCCN2C(=O)[C@@H](C)COC(=O)[C@H](COCc2ccccc2)NC(=O)CC=C[C@H]1C | -0.236 |
| C=C(/C(=C/C[C@H](OC(C)=O)c1ccc(OCCO)cc1)c1cnc2ccccc2c1)C(C)C | -0.062 |
| COC(=O)CC=C[C@@H](C)[C@H](OC)c1ccccc1Br | -0.188 |
| COc1ccccc1CN1C(=O)c2ccccc2[C@@H](C(=O)NCC(F)(F)F)[C@@H]1c1ccc(CO)cc1 | -0.107 |
| O=C1[C@H]2[C@H]3[C@H](O)[C@H](O)CC(=NO[C@@H]4O[C@H](CO)[C@@H](O)[C@H](O)[C@H]4O)[C@H]3CC[C@H]2C(=O)N1C1CCCCC1 | -0.0652 |
| CC(C)=CCCC(C)=CCON=C1C[C@@H](O)[C@@H](O)[C@@H]2[C@@H]3C(=O)N(C[C@@H]4CCCO4)C(=O)[C@@H]3CC[C@@H]12 | -0.133 |
| C=CC[C@@H]1C=C[C@H](ON=C2c3cc(OC)ccc3O[C@H](c3cccc(OC)c3)[C@H]2O)[C@@H](CO)O1 | -0.233 |
| CCc1cc2c(nc1CC)CCN(CCC(C)=NOC[C@@H](O)COCc1ccco1)C2 | 0.469 |
| CCN1C(=O)[C@H]2[C@H]3[C@H](O)[C@H](O)CC(=NOC(C)CN4CCCCc5nc(C)c(C)cc54)[C@@H]3CC[C@H]2C1=O (stereo partly specified) | -0.0977 |
| COCCOC(=O)N1C(=O)[C@@]2(c3cc(C#CC4(O)CCCCCC4)ccc31)[C@H](c1ccc(OCCO)cc1)N1[C@H](c3ccccc3)[C@H](c3ccccc3)OC(=O)[C@H]1[C@@H]2C(=O)NC[C@H](O)c1ccccc1 | -0.0212 |
| CC1CC/C=C\[C@H]2OC34C=CCN(C(C)C)C(=O)[C@H]3N(CCCO)C(=O)[C@@H]4C2C(=O)O1 (stereo partly specified) | 0.131 |
| CCCNC(=O)OC[C@H]1O[C@H](CCON=CC[C@@H]2C=C[C@H](OC(C)=O)[C@@H](COC(C)=O)O2)C=C[C@@H]1Oc1ccc(OC)cc1 | -0.0159 |
| Cc1ccc(S[C@]2(C(=O)O)CC(=O)N(Cc3ccccc3)[C@@H]2c2ccc(CO)cc2I)cc1 | -0.103 |
| CC(=O)C[C@H](O)[C@@H](NC(=O)OC(C)(C)C)C(C)C | -0.214 |
| COC(=O)C1=CCC(c2cccc(Cl)c2)O1 (stereo unspecified) | -0.043 |

| SMILES | composite z-score |
| --- | --- |
| COCCCNC(=O)[C@@]1(CCS(=O)(=O)c2ccccc2)N=C(c2ccc(OCCCO)cc2)O[C@H]1c1ccccc1 | 0.888 |
| O=C(NN=C1C[C@@H](O)[C@@H](O)[C@@H]2[C@@H]3C(=O)N(c4cccc(Oc5ccccc5)c4)C(=O)[C@@H]3CC[C@@H]12)OCc1ccccc1 | -0.0345 |
| CCOC(=O)NN=C1C[C@@H](O)[C@@H](O)[C@@H]2[C@@H]3C(=O)N(C[C@@H]4CCCO4)C(=O)[C@@H]3CC[C@@H]12 | -0.0458 |
| COC(=O)c1c(CC[C@@H](CO)NC(=O)N[C@H](Cc2ccccc2)Cn2cc(-c3ccccc3N)nn2)oc(C(C)=O)c1C(=O)OC | 0.323 |
| CC(CCN1CCc2nc(-c3ccccc3)c(-c3ccccc3)cc2C1)=NOC(C)CN1CCCCc2nc(C)c(C)cc21 (stereo unspecified) | -0.0813 |
| CCCNC(=O)[C@@H]1c2ccccc2C(=O)N(Cc2ccccc2Cl)[C@H]1c1ccc(CO)cc1 | 0.102 |
| COc1ccc(O[C@H]2C=C[C@@H](c3ccccc3)O[C@@H]2COC(=O)CCC(C)=NOCC[C@@H]2C=C[C@H](OC(C)=O)[C@@H](COC(C)=O)O2)cc1 | 0.113 |
| CC(C)OC(=O)C=C1C[C@@H](c2ccc(C#N)cc2)O[C@@H](c2ccc(C#N)cc2)O1 | 0.314 |
| CCCC=C(CCC)[C@@H](NC(=O)c1ccc(-c2ccccc2)cc1)c1ccc(C(=O)OC)cc1 | 0.0997 |
| CCCC[C@@H](O)C1=C(C)C[C@H]2C(=O)N(Cc3ccccc3)C(=O)[C@H]2[C@H]1CO | -0.0998 |
| COCCNC(=O)OCC1CCCC2(CC(OC(=O)NCCc3ccc(F)cc3)CC(CCC(=O)N[C@@H](C)C(=O)OC)O2)O1 (stereo partly specified) | -0.0845 |
| C[N+](C)(C)CCCCCCNC(=O)[C@@H]1C[C@@H]2C(=O)N3CCC[C@H]3C(=O)N2[C@@H]1c1cccc(OCCO)c1 | -0.0898 |
| CC(C)C[C@@H]1NC(=O)[C@H]2C[C@@H](C(=O)O)[C@@H](c3ccc(O)cc3)N2C1=O | 0.449 |
| O=C1O[C@@H](c2ccccc2)[C@@H](c2ccccc2)N2[C@@H](c3ccccc3OCCO)[C@]3(C(=O)Nc4ccc(C#CCCO)cc43)[C@@H](C(=O)O)[C@H]12 | -0.3 |
| CO[C@H]1COC(=O)[C@H](C)COC(=O)CC=C[C@@H](C)[C@H](OC)COC(=O)CC=C[C@@H]1C | -0.233 |
| C=CCC(OC(C)=O)[C@@H]1[C@@H](N(Cc2cc3ccccc3o2)C(=O)Cc2ccc(F)cc2)c2cc(OCCCO)ccc2N1C(=O)Cc1ccc(OC)cc1 (stereo partly specified) | -0.198 |
| CO[C@@H]1COC(=O)[C@H](C)NC(=O)[C@@H](C)COC(=O)CCC[C@H]1C | -0.179 |
| CC(C)(C)OC(=O)CC[C@]1(C(N)=O)COC(c2ccc(OCCCO)cc2)=N1 | 0.65 |
